Assay results taken from the supplement of paper PMC12494721.
Counter-ions that a name gives are not always drawn.

Key:
Settings in all cases: incubation time: 27 h, anaerobic, 37 °C;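 for the amine columns active = adjusted P below 0.05 in both replicates with a change the same way and a mean fold change under 0.8 or over 1.25; inactive = the rest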
[1] = system: Clostridium sporogenes DSM 1664; assay: growth (OD595) fold change vs plate DMSO controls (fold change (ratio)); higher = more growth
Method in brief: (§1)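 Growth is the fold change relative to the median of plate DMSO controls. Readings came from anaerobic mGAM cultures in 96-well plates grown for 27 h at 37 °C and read at 595 nm. They were blank-subtracted, corrected for compound background with 20 µM compound solutions in water, and converted to OD with a calibration factor of 5. Values are means of 2 biological replicates, and fold changes above 1.5 were set to NA.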

Escherichia coli IAI1 [2] = assay: as above
Method in brief: as §1

[3] = system: Klebsiella aerogenes DSM 30053; assay: as above
Method in brief: as §1

[4] = system: Ruminococcus gnavus DSM 108212; assay: as above
Method in brief: as §1

[5] = system: Klebsiella aerogenes DSM 30053; assay: fold change of Histamine concentration vs plate DMSO controls (fold change (ratio)); higher = more amine produced, active = hit call of the paper (significant change in both replicates, either direction)
Method in brief: (§2)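 In 80 µL wells, cultures of four gut bacterial strains in mGAM started at OD 0.1 before a 1:1 dilution and grew anaerobically at 37 °C for 27 h. Compounds were added to 20 µM final, except sweeteners at 50 µM final. After extraction of whole cultures with cold acetonitrile/methanol plus 0.1% formic acid and centrifugation, amines were measured by LC–triple-quadrupole MS in dynamic MRM mode against external calibration curves, with within-batch drift correction. Values give fold change over DMSO controls on the same plate, averaged across 2 biological replicates.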

[6] = system: Clostridium sporogenes DSM 1664; assay: fold change of Tryptamine concentration vs plate DMSO controls (fold change (ratio)); higher = more amine produced, active = hit call of the paper (significant change in both replicates, either direction)
Method in brief: as §2

[7] = system: Ruminococcus gnavus DSM 108212; assay: as above
Method in brief: as §2

Escherichia coli IAI1 [8] = assay: fold change of Putrescine concentration vs plate DMSO controls (fold change (ratio)); higher = more amine produced, active = hit call of the paper (significant change in both replicates, either direction)
Method in brief: as §2

[9] = system: Klebsiella aerogenes DSM 30053; assay: as above
Method in brief: as §2

Escherichia coli IAI1 [10] = assay: fold change of Cadaverine concentration vs plate DMSO controls (fold change (ratio)); higher = more amine produced, active = hit call of the paper (significant change in both replicates, either direction)
Method in brief: as §2

[11] = system: Klebsiella aerogenes DSM 30053; assay: as above
Method in brief: as §2

[12] = system: Ruminococcus gnavus DSM 108212; assay: fold change of 2-Phenylethylamine concentration vs plate DMSO controls (fold change (ratio)); higher = more amine produced, active = hit call of the paper (significant change in both replicates, either direction)
Method in brief: as §2

Structure (SMILES) | growth [1] | growth (Escherichia coli IAI1 [2]) | growth [3] | growth [4] | fold change of Histamine concentration [5] | fold change of Tryptamine concentration [6] | fold change of Tryptamine concentration [7] | fold change of Putrescine concentration (Escherichia coli IAI1 [8]) | fold change of Putrescine concentration [9] | fold change of Cadaverine concentration (Escherichia coli IAI1 [10]) | fold change of Cadaverine concentration [11] | fold change of 2-Phenylethylamine concentration [12]
Cc1nc(C)c(Cl)c(O)c1Cl [Clopidol] (20 µM) | 1.18 | 1.01 | 1.04 | 1.14 | 1 (inactive) | 0.998 (inactive) | 1.01 (inactive) | 1.02 (inactive) | 0.991 (inactive) | 1.02 (inactive) | 0.985 (inactive) | 1.01 (inactive)
CC(=O)OCC(=O)[C@@]1(O)[C@H](C)C[C@H]2[C@@H]3CCC4=CC(=O)C=C[C@]4(C)[C@@]3(F)[C@@H](O)C[C@@]21C [Dexamethasone acetate] (20 µM) | 1.05 | 1.01 | 0.986 | 0.878 | 1.02 (inactive) | 1.06 (inactive) | 1.01 (inactive) | 0.987 (inactive) | 1.02 (inactive) | 1.02 (inactive) | 0.983 (inactive) | 0.993 (inactive)
NC(=O)OCC(O)COc1ccc(Cl)cc1 (stereo not given) [Chlorphensin carbamate] (20 µM) | 1.02 | 1.02 | 0.951 | 1.2 | 0.969 (inactive) | 0.996 (inactive) | 0.995 (inactive) | 1 (inactive) | 0.913 (inactive) | 0.951 (inactive) | 1.02 (inactive) | 1.07 (inactive)
C=C1c2c(Cl)ccc(O)c2C(O)=C2C(=O)[C@]3(O)C(O)=C(C(N)=O)C(=O)[C@@H](N(C)C)[C@@H]3[C@@H](O)[C@H]12.O=C(O)c1cc(S(=O)(=O)O)ccc1O [Meclocycline sulfosalicylate] (20 µM) | 0.0138 | 0.000715 | 0.0719 | 0.113 | 0.0573 (active) | 0.0133 (active) | 0.0772 (active) | 0.14 (active) | 0.444 (active) | 0.447 (active) | 0.514 (active) | 0.11 (active)
CC(C)(Oc1ccc(Cl)cc1)C(=O)O [Clofibric acid] (20 µM) | 1.11 | 0.983 | 1.02 | 0.96 | 1.12 (inactive) | 0.982 (inactive) | 1 (inactive) | 0.957 (inactive) | 1.02 (inactive) | 1 (inactive) | 0.982 (inactive) | 1 (inactive)
CO[C@@]1(NC(=O)Cc2cccs2)C(=O)N2C(C(=O)O)=C(COC(N)=O)CS[C@@H]21 [Cefoxitin sodium salt] (20 µM) | 0 | 0.00646 | 1.45 | 0 | 1.21 (inactive) | 0.0449 (active) | 0.0768 (active) | 0.153 (active) | 1.09 (inactive) | 0.623 (active) | 1.11 (inactive) | 0.0566 (active)
OCC(CO)N[C@H]1C[C@](O)(CO)[C@@H](O)[C@H](O)[C@H]1O [Voglibose] (20 µM) | 1.03 | 1.05 | 1.03 | 1.17 | 1.02 (inactive) | 1.06 (inactive) | 1.06 (inactive) | 0.984 (inactive) | 0.99 (inactive) | 0.917 (inactive) | 1.01 (inactive) | 1.09 (inactive)
Cc1nc(=O)c2cc(CN(C)c3ccc(C(=O)N[C@@H](CCC(=O)O)C(=O)O)s3)ccc2[nH]1 [Raltitrexed] (20 µM) | 1.11 | 1 | 1.02 | 1.21 | 1 (inactive) | 1.17 (inactive) | 1.06 (inactive) | 0.924 (inactive) | 0.968 (inactive) | 0.943 (inactive) | 1.05 (inactive) | 1.06 (inactive)
O=S(=O)(O)c1cc(O)ccc1O [Ethamsylate diethylammonium salt] (20 µM) | 0.89 | 0.975 | 0.98 | 0.997 | 1.07 (inactive) | 0.982 (inactive) | 1.05 (inactive) | 0.989 (inactive) | 1.02 (inactive) | 1.02 (inactive) | 0.99 (inactive) | 1.09 (inactive)
COc1ccc(C(=O)c2ccccc2)c(O)c1 [Oxybenzone] (20 µM) | 0.901 | 0.808 | 0.963 | 0.984 | 0.962 (inactive) | 0.954 (inactive) | 1.03 (inactive) | 0.823 (inactive) | 1 (inactive) | 1.07 (inactive) | 1 (inactive) | 0.979 (inactive)
CCOc1ccccc1OCCN[C@H](C)Cc1ccc(OC)c(S(N)(=O)=O)c1 [(R)-Tamsulosin hydrochloride] (20 µM) | 0.839 | 0.964 | 1.03 | 1.01 | 0.94 (inactive) | 0.98 (inactive) | 1.02 (inactive) | 1 (inactive) | 1.01 (inactive) | 1.01 (inactive) | 1 (inactive) | 0.976 (inactive)
CCCCOc1ccc(CC(=O)NO)cc1 [Bufexamac] (20 µM) | 0.989 | 0.929 | 0.846 | 1.04 | 1.25 (inactive) | 0.989 (inactive) | 1.02 (inactive) | 0.929 (inactive) | 0.959 (inactive) | 0.965 (inactive) | 0.956 (inactive) | 1.07 (inactive)
CNCCC(Oc1ccc(C(F)(F)F)cc1)c1ccccc1 (stereo not given) [Fluoxetine hydrochloride] (20 µM) | 1.18 | 1.02 | 1.03 | 1.2 | 0.972 (inactive) | 0.945 (inactive) | 0.882 (inactive) | 0.927 (inactive) | 0.993 (inactive) | 1.19 (inactive) | 0.995 (inactive) | 0.907 (inactive)
Cc1cc(-c2ccccc2)nnc1NCCN1CCOCC1 [Minaprine dihydrochloride] (20 µM) | 1.21 | 0.985 | 0.972 | 1.16 | 0.939 (inactive) | 1.01 (inactive) | 0.991 (inactive) | 0.963 (inactive) | 0.998 (inactive) | 1.01 (inactive) | 1 (inactive) | 0.955 (inactive)
CO[C@@H]1[C@@H](O[C@@H]2O[C@H](C)[C@@H](O[C@H]3C[C@@](C)(O)[C@@H](OC(=O)CC(C)C)[C@H](C)O3)[C@H](N(C)C)[C@H]2O)[C@@H](CC=O)C[C@@H](C)[C@@H](O)/C=C/C=C/C[C@@H](C)OC(=O)C[C@H]1OC(C)=O [Josamycin] (20 µM) | 0.00305 | 0.881 | 0.953 | 0.124 | 0.572 (inactive) | 0.0546 (active) | 0.135 (active) | 0.708 (inactive) | 1.08 (inactive) | 1.34 (active) | 1.06 (inactive) | 0.116 (active)
Cc1ccsc1C(=CCCN1CCC[C@@H](C(=O)O)C1)c1sccc1C [Tiagabine hydrochloride] (20 µM) | 1.03 | 0.984 | 1.05 | 1.01 | 0.968 (inactive) | 0.999 (inactive) | 0.971 (inactive) | 1.03 (inactive) | 1.02 (inactive) | 1.01 (inactive) | 1.01 (inactive) | 0.927 (inactive)
C[C@@H](O)[C@H]1C(=O)N2C(C(=O)O)=C(S[C@@H]3CN[C@H](CNS(N)(=O)=O)C3)[C@H](C)[C@H]12 [Doripenem monohydrate] (20 µM) | 0 | 0.00243 | 0.281 | 0.0314 | 0.193 (active) | 0.0168 (active) | 0.0858 (active) | 0.954 (inactive) | 0.467 (active) | 2.1 (active) | 1.08 (inactive) | 0.0567 (active)
N=C(N=C(N)N)N1CCOCC1 [Moroxidine hydrochloride] (20 µM) | 0.931 | 1.05 | 1 | 1.39 | 1.11 (inactive) | 0.987 (inactive) | 1.18 (inactive) | 0.989 (inactive) | 1.06 (inactive) | 0.916 (inactive) | 1.09 (inactive) | 1.34 (active)
Oc1c(Cl)cc(Cl)c(Cl)c1Cc1c(O)c(Cl)cc(Cl)c1Cl [Hexachlorophene] (20 µM) | 0 | 0.943 | 0.999 | 0 | 1.17 (inactive) | 0.0251 (active) | 0.0326 (active) | 0.982 (inactive) | 1.02 (inactive) | 1.1 (inactive) | 1.02 (inactive) | 0.0393 (active)
Cc1cnc(C(=O)O)c[n+]1[O-] [Acipimox] (20 µM) | 1.05 | 0.996 | 1.27 | 0.959 | 0.874 (inactive) | 0.952 (inactive) | 1 (inactive) | 1.01 (inactive) | 0.998 (inactive) | 1.03 (inactive) | 1.03 (inactive) | 1.03 (inactive)
CC(C)(C)NCC(O)c1cc(O)cc(O)c1 (stereo not given) [Terbutaline hemisulfate] (20 µM) | 0.98 | 1.02 | 1.05 | 1.11 | 1.02 (inactive) | 1.05 (inactive) | 1.06 (inactive) | 1.05 (inactive) | 0.985 (inactive) | 0.932 (inactive) | 0.993 (inactive) | 1.06 (inactive)
COc1cccc2c1C(=O)c1c(O)c3c(c(O)c1C2=O)C[C@@](O)(C(C)=O)C[C@@H]3O[C@H]1C[C@H](N)[C@H](O)[C@H](C)O1 [Daunorubicin hydrochloride] (20 µM) | 0.967 | 0.972 | 0.997 | 1.13 | 1.01 (inactive) | 0.941 (inactive) | 0.986 (inactive) | 0.988 (inactive) | 1.02 (inactive) | 1.09 (inactive) | 1.04 (inactive) | 0.967 (inactive)
O=C(O)c1cccnc1Nc1cccc(C(F)(F)F)c1 [Niflumic acid] (20 µM) | 0.913 | 1.08 | 0.996 | 1.32 | 1.05 (inactive) | 1.04 (inactive) | 1.02 (inactive) | 1.08 (inactive) | 1.01 (inactive) | 0.996 (inactive) | 0.993 (inactive) | 0.988 (inactive)
CCN(CC)Cc1cc(Nc2ccnc3cc(Cl)ccc23)ccc1O [Amodiaquine dihydrochloride dihydrate] (20 µM) | 0.973 | 0.964 | 0.915 | 1.02 | 1.03 (inactive) | 1.01 (inactive) | 1.01 (inactive) | 0.928 (inactive) | 1.01 (inactive) | 0.967 (inactive) | 0.978 (inactive) | 1.03 (inactive)
CCCNC(C)C(=O)Nc1ccccc1C (stereo not given) [Prilocaine hydrochloride] (20 µM) | 0.947 | 0.973 | 1.02 | 0.708 | 1.07 (inactive) | 0.934 (inactive) | 1.02 (inactive) | 1.01 (inactive) | 1.02 (inactive) | 0.993 (inactive) | 0.988 (inactive) | 1 (inactive)
